# BAZ2B block = BAZ2B (human) inhibition | Q9UIF8 | AlphaScreen BAZ2B-H3K14Ac peptide displacement | Potency, µM (titrated, usually from 114 µM), for inactives: top-dose activity change, negative = inhibition, actives largely listed as inhibitors | actives 4.4% (n = 360,000) | AID 504333; also: % is scaled to controls: 0 for no effect and ±100 for the full control effect; nearly all actives have a fitted effect of over 60% in size
#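 AlphaScreen displacement: compounds (up to 110uM) incubated 30 min at room temperature with a preformed 50 nM BAZ2B/50 nM biotinylated H3K14Ac peptide complex in PBS pH 7.4 with Tween-20. Donor and acceptor beads at 10 ug/mL final added, 20 min light-protected before reading.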
# L3MBTL1 block = inhibitors of human L3MBTL1; Q9Y468; Potency, µM (doses to about 57.1 µM), for inactives: at the highest dose activity, negative = inhibition, actives largely listed as inhibitors; actives 0.66% (n = 230,000); AlphaScreen L3MBTL1–H3K9me1 peptide binding; also: % is scaled to controls: 0 for no effect and ±100 for the full control effect; nearly all actives have a fitted effect of over 60% in size
#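 Displacement of a biotinylated histone H3(1-15) peptide monomethylated at Lys9 (75 nM) from L3MBTL1 (50 nM) was measured by AlphaScreen after a 30 min room-temperature compound incubation; cefsulodin titration served as intraplate control.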
# HP1b binding inh = blocks HP1-beta chromodomain binding to methylated histone tails. P83916. actives 0.56% (n = 390,000). AlphaScreen HP1-beta / biotin-H3K9me3 peptide binding. Potency, µM (doses to about 114 µM), without a hit: top-dose activity change, negative = inhibition, usual class: inhibitors; also: nearly all actives have a fitted effect of over 70% in size
#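 HP1-beta protein (50 nM final) preincubated 30 min at room temperature with biotinylated H3(1-18)K9me3 peptide (50 nM) in PBS pH 7.4, 0.01% Tween-20, then compound added for 30 min. AlphaScreen streptavidin donor/nickel chelate acceptor beads (10 ug/mL final), 30 min dark, luminescence read.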
# JMJD2A Tudor inh = blocks the human JMJD2A Tudor domain. actives 4.4% (n = 390,000). AlphaScreen JMJD2A-Tudor / H3K4me3 peptide binding. Potency, µM (doses to about 114 µM), for inactives: at the highest dose activity change, negative = inhibition, actives largely listed as inhibitors; also: % is scaled to controls: 0 for no effect and ±100 for the full control effect; nearly all actives have a fitted effect of over 50% in size
# G9a inh = blocks human histone lysine methyltransferase G9a; G9a H3K9 monomethylation, AlphaScreen, 2 h; Q96KQ7; Potency, µM (doses to about 102 µM), for the others: top-dose activity, negative = inhibition, usual class: inhibitors; actives 8.8% (n = 350,000); also: % is scaled to controls: 0 for no effect and ±100 for the full control effect; nearly all actives have a fitted effect of over 75% in size
#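 Quantitative HTS format: methyltransferase activity on a biotin-tagged H3K9 peptide is measured by AlphaScreen, using a rabbit anti-monomethyl-H3K9 antibody with streptavidin donor and anti-IgG acceptor beads. Final levels are 20 nM enzyme, 500 nM peptide, 20 uM SAM; 2 h RT.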
# An asterisk follows results filed as active; ? = inconclusive; · = no result shown; [ ] = another dose, or the depositor's remark. This is a sample that favours compounds with a hit; in the whole collection about 11% have one here. Calls follow the shape of the dose curve; as a rule, active = well fitted inhibition curve with a large enough effect; inconclusive = small, poorly fitted or top-dose-only effect; inactive = no such curve, though single readings can be large or run the other way. Potency is read from the fitted curve at half-maximal effect.
SMILES,BAZ2B block,L3MBTL1 block,HP1b binding inh,JMJD2A Tudor inh,G9a inh
COc1ccc(NC(=O)NNc2cc(N3CCOCC3)nc(N3CCOCC3)n2)cc1,-14%,-2%,36%,-10%,0%
N#CCCn1c(=S)[nH]c2ccccc21,-3%,·,-20%,-6%[57.1 µM],7.1µM*
Cc1cc(C)cc(-n2c(SCC(N)=O)nc3c(oc4ccccc43)c2=O)c1,-14%,·,34%,-4%,-1%[59 µM]
CCN(CC)c1ccc(S(=O)(=O)N2CCOCC2)cc1NC(=O)CSc1nncn1C,13%,1%,31%,-19%,?
CC(=O)Nc1ccc(S(=O)(=O)NNC(=O)c2ccc3c(c2)OCO3)cc1,16%,·,24%,11µM*,76%[12.7 µM]
O=C(O)c1cc(-c2cc3ccccc3o2)nn1-c1ccccc1,·,-16%,28%,-9%,45µM*
N#CC1=C2SCN(C3CCCCC3)CN2C(=O)CC1c1ccc(Br)cc1 (centres undefined),·,·,?,16µM*,2.8µM*
Cc1ccccc1Nc1nc(CSc2nnnn2-c2ccccc2)cs1,-6%,·,6%,-26%,40µM*
Cc1cc(=O)oc2cc(NC(=O)c3ccc(OC(F)F)cc3)ccc12,-9%,·,17%,-34%,-10%
O=S1(=O)c2ccccc2N(Cc2ccccc2)c2ccccc21,-15%,·,?,-22%,-5%[59 µM]
CCNc1ncc2nc(-c3cccc(C#N)c3)c(=O)n(Cc3cccc(OC)c3)c2n1,·,·,·,·,10%[0.501 µM]
CO/N=C/c1ccc(Oc2ccc(C)cc2)c([N+](=O)[O-])c1,2%,27%,0%,13µM*,9%
Cc1nc(SCC(N)=O)c([N+](=O)[O-])[nH]1,-22%,-2%,15%,40µM*,-3%
COc1ccc(OC)c(C(=O)CSc2nc3ncccc3[nH]2)c1,-33%,0%,10%,4%[57.1 µM],50µM*
C=CCOc1ccc(/C(O)=C2/C(=O)C(=O)N(CCCn3ccnc3)C2c2ccco2)cc1 (centres undefined),50µM*,-7%,18%,?,20µM*
CCCCN(CC)CCCNC(=S)Nc1ccc2nc(N3CCN(C)CC3)cc(C)c2c1,-25%,·,18%,-17%,40µM*
CC(=O)N1CCc2cc(Br)cc(S(=O)(=O)NCCc3cccc(C)c3)c21,-1%,·,16%,-18%,5%[59 µM]
Oc1c(CN2CCCCC2)ccc2cccnc12,·,·,15%,20µM*,·
COc1cccc(-n2c(Cn3nc(C(F)(F)F)cc3C)n[nH]c2=S)c1,-16%,2%,34%,56µM*,8.9µM*
CCN(CC)c1ccc(C2Nc3ccccc3-c3cc(C)nn32)cc1 (centres undefined),?,·,?,50µM*,22µM*
COc1ccccc1Cn1c(=S)[nH]c2cc(C(=O)N3CCC(C(N)=O)CC3)ccc2c1=O,-13%,·,49%,-7%,79µM*
CCCSc1nc2c(c(=O)[nH]c(=O)n2C)n1Cc1ccc(C)cc1,8%,6%,25%,-13%,6%
Cc1nc2nc(NCc3ccc(Br)cc3)[nH]n2c(=O)c1Cc1ccccc1,-4%,·,39%,-15%,?
COc1ccc(C(=O)NCC(=O)OCC(=O)c2cc(OC)c(OC)c(OC)c2)cc1OC,11%,4%,31%,8%,50µM*
CCc1ccc2nc(NC(=O)c3ccc(N4C(=O)CCC4=O)cc3)sc2c1,0%,·,27%,0%,-2%[59 µM]
Cc1ccc(S(=O)(=O)N2CC=C(C(=O)NCCC(C)C)CC2)cc1,-3%,·,-3%,-7%,6%
O=C1CN(C(=O)c2ccc(Cl)cc2Cl)C(c2ccc(F)cc2)c2cc(F)ccc2N1 (centres undefined),-15%,·,6%,-26%,-17%[59 µM]
CCN(C(=O)c1cn(-c2cccc(OC)c2)c(=O)c2ccccc12)c1ccccc1C,4%,·,16%,-12%,-4%[59 µM]
COc1ccc(CCNC(=O)c2cnc3ccc(C)cn3c2=O)cc1,-2%,·,33%,-1%,-2%[59 µM]
